Assay results reported in PubChem BioAssay (Tox21).
Records with an inconclusive call do not appear. The source made the active and inactive calls. Unless noted, calls follow the shape of the dose curve; as a rule, active = well fitted curve in the direction sought with a large enough effect in the repeat runs; inconclusive = weak or mixed curves; inactive = no such curve, though single readings can be large; an effect the other way counts as inactive or inconclusive.

Assays:
[1] = qHTS assay to identify small molecule agonists of the sonic hedgehog signaling (Shh) pathway (AID 1259368; calls by dose curve;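 also: NIH/3T3-derived 3T3Gli1-Luc cells carrying a stable Gli1-driven firefly luciferase reporter; series mostly up to about 92 µM; nearly all actives have a fitted effect of over 15% in size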)
Method in brief: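 Mouse fibroblast (NIH/3T3) reporter cells with stably integrated Gli1-Luc were treated 24 hr with compound; firefly luciferase luminescence served as the read-out.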

[2] = qHTS assay to identify small molecule antagonists of the sonic hedgehog signaling (Shh) pathway (AID 1259369; calls by dose curve; also: nearly all actives have a fitted effect of over 45% in size)
Method in brief: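 Conditioned medium drives Shh signalling in 3T3Gli1-Luc cells; compounds in DMSO co-applied, 24hr at 37 C, then luciferase luminescence.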

[3] = biological target: Estrogen receptor beta (Homo sapiens) (UniProt Q92731); assay: qHTS assay to identify small molecule agonists of the estrogen receptor beta (ER-beta) signaling pathway (AID 1259377; active = well fitted activation curve with a large enough effect in the signal ratio in the repeat runs, not every such curve was filed as active; the % refers to the signal ratio)
Estrogen receptor beta (Homo sapiens), sequence (Q92731 whole entry, looked up): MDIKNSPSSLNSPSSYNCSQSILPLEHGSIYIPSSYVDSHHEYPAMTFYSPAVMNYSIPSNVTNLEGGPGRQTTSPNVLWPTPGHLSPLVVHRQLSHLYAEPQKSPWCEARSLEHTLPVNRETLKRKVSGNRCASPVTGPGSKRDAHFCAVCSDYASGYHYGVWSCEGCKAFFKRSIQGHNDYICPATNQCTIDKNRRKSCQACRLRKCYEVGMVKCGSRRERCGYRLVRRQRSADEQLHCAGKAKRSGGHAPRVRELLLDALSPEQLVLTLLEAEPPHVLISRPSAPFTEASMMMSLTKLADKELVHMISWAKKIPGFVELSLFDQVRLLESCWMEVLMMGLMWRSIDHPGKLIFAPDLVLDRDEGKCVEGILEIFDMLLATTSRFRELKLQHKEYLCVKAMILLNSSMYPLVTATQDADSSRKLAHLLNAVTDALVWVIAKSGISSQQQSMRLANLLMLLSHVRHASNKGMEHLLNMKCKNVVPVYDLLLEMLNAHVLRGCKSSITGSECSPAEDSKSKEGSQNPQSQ
Method in brief: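 Ratiometric beta-lactamase FRET read-out came after 2 h substrate loading at room temperature. It followed 16 h compound treatment at 37C of GripTite HEK293T cells carrying a UAS-bla reporter, plated in 2% charcoal-stripped FBS medium.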

[4] = biological target: Estrogen receptor beta (Homo sapiens) (UniProt Q92731); assay: qHTS assay to identify small molecule antagonists of the estrogen receptor beta (ER-beta) signaling pathway (AID 1259378; active = well fitted inhibition curve with a large enough effect in the signal ratio in the repeat runs, not every such curve was filed as active; the % refers to the signal ratio)
Method in brief: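 ER-beta-UAS-bla HEK293T (GripTite) cells in 2% charcoal-stripped FBS medium were preincubated 6 hr at 37C, dosed with compound, then stimulated with 1 nM E2 (final) for 16 hr; beta-lactamase reporter read by B/G FRET fluorescence after 2 hr substrate loading.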

[5] = qHTS assay to identify small molecule agonists of the estrogen receptor beta (ER-beta) signaling pathway - cell viability counter screen (AID 1259380); also: nearly all actives have a fitted effect of over 30% in size
Method in brief: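 Cells used were ER-beta-UAS-bla HEK293T in medium with 2% charcoal-stripped FBS. They were treated for 16 hr at 37C. Viability came from CellTiter-Glo luminescence.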

[6] = biological target: Androgen receptor (Homo sapiens) (UniProt P10275); assay: qHTS assay to identify small molecule agonists of the androgen receptor (AR) signaling pathway in the presence of an antagonist (AID 1259381; calls by dose curve; also: nearly all actives have a fitted effect of over 15% in size)
Androgen receptor (Homo sapiens), sequence (P10275 whole entry, looked up): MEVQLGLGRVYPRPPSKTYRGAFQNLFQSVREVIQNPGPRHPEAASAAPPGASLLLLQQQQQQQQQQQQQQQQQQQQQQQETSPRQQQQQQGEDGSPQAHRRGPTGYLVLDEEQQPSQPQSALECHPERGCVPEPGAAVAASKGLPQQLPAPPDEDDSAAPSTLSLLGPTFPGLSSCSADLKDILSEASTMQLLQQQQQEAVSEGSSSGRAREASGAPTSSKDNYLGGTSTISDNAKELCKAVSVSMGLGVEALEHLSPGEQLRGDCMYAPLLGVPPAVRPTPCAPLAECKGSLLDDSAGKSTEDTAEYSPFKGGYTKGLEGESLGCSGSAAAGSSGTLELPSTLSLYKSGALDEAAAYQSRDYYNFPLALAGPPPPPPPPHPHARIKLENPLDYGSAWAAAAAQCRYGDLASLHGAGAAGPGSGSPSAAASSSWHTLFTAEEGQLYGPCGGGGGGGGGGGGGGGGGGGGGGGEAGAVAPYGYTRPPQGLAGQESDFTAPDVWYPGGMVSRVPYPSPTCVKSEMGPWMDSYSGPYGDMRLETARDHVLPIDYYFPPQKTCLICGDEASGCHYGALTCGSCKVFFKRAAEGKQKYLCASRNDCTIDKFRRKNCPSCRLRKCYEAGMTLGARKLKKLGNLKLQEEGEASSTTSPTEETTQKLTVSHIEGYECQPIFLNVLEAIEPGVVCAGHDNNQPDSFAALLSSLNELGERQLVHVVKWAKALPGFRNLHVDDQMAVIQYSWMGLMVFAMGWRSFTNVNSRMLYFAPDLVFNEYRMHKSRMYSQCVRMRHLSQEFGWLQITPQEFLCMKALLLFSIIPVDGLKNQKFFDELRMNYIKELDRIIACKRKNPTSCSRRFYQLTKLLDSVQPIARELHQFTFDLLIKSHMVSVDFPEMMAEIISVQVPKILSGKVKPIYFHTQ
Method in brief: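 Using human MDA-kb2 cells with an MMTV promoter–luciferase construct (AR and GR response elements), agonist activity is scored under 3.0uM nilutamide (final) co-treatment; 16hr incubation, 37C, luminescence readout via ONE-Glo.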

[7] = qHTS assay to identify small molecule antagonists of the estrogen receptor beta (ER-beta) signaling pathway - cell viability counter screen (AID 1259382); also: series mostly up to about 92 µM; nearly all actives have a fitted effect of over 55% in size
Method in brief: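 Agonist-stimulated (1nM E2) ER-beta-UAS-bla HEK293T cells are incubated with library compounds for 16 hr at 37C. Cell viability is then assessed in the reporter-assay wells by adding CellTiter-Glo and reading luminescence after 30 min.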

[8] = biological target: Progesterone receptor (Homo sapiens) (UniProt P06401); assay: qHTS assay to identify small molecule agonists of the progesterone receptor (PR) signaling pathway (AID 1346784; calls by dose curve; also: nearly all actives have a fitted effect of over 30% in size)
Progesterone receptor (Homo sapiens), sequence (P06401 whole entry, looked up): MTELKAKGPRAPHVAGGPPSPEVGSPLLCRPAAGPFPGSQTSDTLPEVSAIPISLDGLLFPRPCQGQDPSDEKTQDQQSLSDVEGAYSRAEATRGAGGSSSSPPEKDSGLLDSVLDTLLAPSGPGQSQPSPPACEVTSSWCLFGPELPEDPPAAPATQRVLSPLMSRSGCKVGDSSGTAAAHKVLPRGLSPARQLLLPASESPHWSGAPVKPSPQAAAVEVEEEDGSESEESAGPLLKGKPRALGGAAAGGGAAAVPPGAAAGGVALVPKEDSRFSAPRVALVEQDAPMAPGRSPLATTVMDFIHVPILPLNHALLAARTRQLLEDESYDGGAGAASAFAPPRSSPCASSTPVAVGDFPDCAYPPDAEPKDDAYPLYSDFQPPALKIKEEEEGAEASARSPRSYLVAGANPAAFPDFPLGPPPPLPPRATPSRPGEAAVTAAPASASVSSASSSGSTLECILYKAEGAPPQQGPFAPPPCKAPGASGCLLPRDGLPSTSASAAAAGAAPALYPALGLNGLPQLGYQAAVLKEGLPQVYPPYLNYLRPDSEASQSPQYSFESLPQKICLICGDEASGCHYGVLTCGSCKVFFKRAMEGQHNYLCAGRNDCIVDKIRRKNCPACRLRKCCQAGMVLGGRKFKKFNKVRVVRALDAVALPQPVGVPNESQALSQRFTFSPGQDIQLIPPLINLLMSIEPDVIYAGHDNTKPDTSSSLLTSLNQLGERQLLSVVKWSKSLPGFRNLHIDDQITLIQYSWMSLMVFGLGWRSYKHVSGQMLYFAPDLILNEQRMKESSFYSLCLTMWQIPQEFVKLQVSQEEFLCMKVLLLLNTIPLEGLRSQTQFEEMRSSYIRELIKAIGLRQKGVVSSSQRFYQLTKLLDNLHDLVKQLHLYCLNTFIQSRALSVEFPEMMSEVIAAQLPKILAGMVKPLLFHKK
Method in brief: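 Agonist qHTS: compounds pinned onto 3,000 PR-UAS-bla HEK 293T cells per well in charcoal-stripped serum medium, 16hr at 37C, then beta-lactamase activity measured by LiveBLAzer FRET fluorescence after 2 hours at room temperature.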

[9] = biological target: Progesterone receptor (Homo sapiens) (UniProt P06401); assay: qHTS assay to identify small molecule antagonists of the progesterone receptor (PR) signaling pathway (AID 1346795; active = well fitted inhibition curve with a large enough effect in the signal ratio in the repeat runs, not every such curve was filed as active; the % refers to the signal ratio)
Method in brief: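 Antagonist mode with agonist R5020 at 1 nM final and 16 hr incubation at 37C. Reporter was beta-lactamase driven by UAS in HEK293T (PR-UAS-bla), 2% charcoal-stripped serum; signal from LiveBLAzer FRET substrate, 2 hr at room temperature.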

[10] = qHTS assay to identify small molecule antagonists of the TGF-beta/Smad signaling pathway - cell viability counter screen (AID 1346824); also: nearly all actives have a fitted effect of over 50% in size
Method in brief: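 SBE-bla HEK 293T cells were plated overnight at 37 C, then given compounds in DMSO plus TGF-beta1 (added as 0.25 ng/mL solution) for 5 hr. After the bla read, CellTiter-Glo was added to the same wells and luminescence read after 30 min at room temperature.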

[11] = qHTS assay to identify small molecule agonists of the TGF-beta/Smad signaling pathway - cell viability counter screen (AID 1346829); also: top concentration of the series differs between compounds; nearly all actives have a fitted effect of over 45% in size
Method in brief: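 Tox21 qHTS format: SBE-bla HEK 293T cells treated with DMSO-dissolved compounds for 5 hr; CellTiter-Glo luminescence after 30 min at room temperature.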

[12] = qHTS assay to identify small molecule agonists of the TGF-beta/Smad signaling pathway (AID 1346859; active = well fitted activation curve with a large enough effect in the signal ratio in the repeat runs, not every such curve was filed as active; the % refers to the signal ratio; also: series mostly up to about 77 µM)
Method in brief: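 Fluorescence (ex 405 nm; em 460 and 530 nm) was read 2 h after LiveBLAzer FRET substrate at RT. The preceding compound treatment of overnight-plated SBE-bla HEK293T cells lasted 5 h at 37 C.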

[13] = biological target: Thyrotropin-releasing hormone receptor (Homo sapiens) (UniProt P34981); assay: qHTS assay to identify small molecule antagonists of the thyrotropin-releasing hormone receptor (TRHR) signaling pathway (AID 1346877; active = well fitted inhibition curve with a large enough effect in the repeat runs, not every such curve was filed as active; also: series mostly up to about 51 µM)
Thyrotropin-releasing hormone receptor (Homo sapiens), sequence (P34981 whole entry, looked up): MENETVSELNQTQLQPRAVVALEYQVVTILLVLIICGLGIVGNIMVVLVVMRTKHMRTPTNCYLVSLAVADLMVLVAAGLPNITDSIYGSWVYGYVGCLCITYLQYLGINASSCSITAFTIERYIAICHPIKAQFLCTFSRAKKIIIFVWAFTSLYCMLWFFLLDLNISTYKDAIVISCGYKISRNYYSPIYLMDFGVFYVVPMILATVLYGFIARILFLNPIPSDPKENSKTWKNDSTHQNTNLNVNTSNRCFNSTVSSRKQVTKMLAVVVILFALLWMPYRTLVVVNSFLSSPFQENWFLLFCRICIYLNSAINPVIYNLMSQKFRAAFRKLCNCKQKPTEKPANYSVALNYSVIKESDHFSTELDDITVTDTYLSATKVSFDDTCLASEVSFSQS
Method in brief: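 Screening used HEK293 cells engineered with TRHR, with a brief 5 min room-temperature compound exposure preceding addition of TRH to 1 nM. The read-out was kinetic calcium-dye fluorescence, concentration-response from 15 doses in triplicate.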

[14] = qHTS assay to identify small molecule agonists of the estrogen receptor alpha (ER-alpha) signaling pathway in the presence of an antagonist - cell viability counter screen (AID 1259386);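 also: series mostly up to about 92 µM; cells exposed to compounds for 22 h at 37 °C before the viability read; nearly all actives have a fitted effect of over 30% in size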
Method in brief: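 ICI-182,780 at 10.0nM final accompanies the compound titration (15 concentrations, 22hr, 37C) on VM7Luc4E2 cells. The CellTiter-Fluor fluorescence readout runs in the same wells as the luciferase assay.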

[15] = qHTS assay to identify small molecule antagonists of the progesterone receptor (PR) signaling pathway - cell viability counter screen (AID 1346798); also: series mostly up to about 92 µM; nearly all actives have a fitted effect of over 50% in size
Method in brief: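 Cytotoxicity read as CellTiter-Glo luminescence (30 min, room temperature) in the same wells as the beta-lactamase readout. HEK293T PR-UAS-bla cells in charcoal-stripped 2% FBS received compound and R5020, then 16 h at 37C, 5% CO2.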

[16] = qHTS assay to identify small molecule agonists of the progesterone receptor (PR) signaling pathway - cell viability counter screen (AID 1346799; calls by dose curve; also: nearly all actives have a fitted effect of over 45% in size)
Method in brief: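 Cytotoxicity measured by CellTiter-Glo luminescence (30 min, RT) in the same wells as the PR beta-lactamase agonist read. Those HEK293T cells had 16 h compound treatment at 37 C in 2% charcoal-stripped FBS medium.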

[17] = qHTS assay to identify small molecule agonists of the androgen receptor (AR) signaling pathway in the presence of an antagonist - cell viability counter screen (AID 1259379);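 also: MDA-kb2 human breast cancer cells carrying an MMTV luciferase reporter; series mostly up to about 92 µM; nearly all actives have a fitted effect of over 25% in size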
Method in brief: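 A CellTiter-Fluor read-out measured viability of MDA-kb2 reporter cells (MMTV promoter with AR and GR response elements). Treatment: nilutamide 3.0uM final with compounds at 15 concentrations, 16 hr, 37C, 0% CO2.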

[18] = biological target: Estrogen receptor (Homo sapiens) (UniProt P03372); assay: qHTS assay to identify small molecule agonists of the estrogen receptor alpha (ER-alpha) signaling pathway in the presence of an antagonist (AID 1259383; calls by dose curve; also: top concentration of the series differs between compounds; nearly all actives have a fitted effect of over 15% in size)
Estrogen receptor (Homo sapiens), sequence (P03372 whole entry, looked up): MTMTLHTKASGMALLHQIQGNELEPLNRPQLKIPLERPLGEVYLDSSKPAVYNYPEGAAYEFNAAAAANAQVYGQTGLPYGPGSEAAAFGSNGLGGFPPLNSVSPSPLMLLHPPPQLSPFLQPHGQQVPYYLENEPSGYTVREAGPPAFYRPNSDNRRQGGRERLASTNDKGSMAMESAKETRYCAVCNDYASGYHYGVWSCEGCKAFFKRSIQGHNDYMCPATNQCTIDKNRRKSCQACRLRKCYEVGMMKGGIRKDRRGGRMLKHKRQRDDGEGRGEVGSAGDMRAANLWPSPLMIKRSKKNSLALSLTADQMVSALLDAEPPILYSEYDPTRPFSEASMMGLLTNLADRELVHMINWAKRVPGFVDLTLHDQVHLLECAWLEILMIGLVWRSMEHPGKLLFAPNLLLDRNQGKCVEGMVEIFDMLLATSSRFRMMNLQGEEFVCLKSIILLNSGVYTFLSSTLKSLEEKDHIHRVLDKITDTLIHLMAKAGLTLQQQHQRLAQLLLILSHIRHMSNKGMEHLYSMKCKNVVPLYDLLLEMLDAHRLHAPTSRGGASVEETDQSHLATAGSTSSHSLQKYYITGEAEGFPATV
Method in brief: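 Using VM7Luc4E2 cells seeded 24hr before treatment, antagonist ICI-182,780 (10.0nM final) was added, followed by compounds at 15 concentrations. Plates incubated 22hr; ONE-Glo luminescence quantified reporter activity.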

[19] = qHTS assay to identify small molecule agonists or antagonists of the thyroid stimulating hormone receptor (TSHR) signaling pathway - wild type cell line counter screen (AID 1259384; calls by dose curve)
Method in brief: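 Wild-type HEK293 cells were plated 18 h at 37 C/5% CO2, pin-dosed with compound plus Ro20-1724 medium, held 30 min at room temperature, then given cAMP-d2 and anti-cAMP-cryptate; fluorescence was read after 1 h. Fifteen concentrations, triplicate.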

[20] = biological target: Thyrotropin receptor (Homo sapiens) (UniProt P16473); assay: qHTS assay to identify small molecule antagonists of the thyroid stimulating hormone receptor (TSHR) signaling pathway (AID 1259385; calls by dose curve; also: nearly all actives have a fitted effect of over 20% in size)
Thyrotropin receptor (Homo sapiens), sequence (P16473 whole entry, looked up): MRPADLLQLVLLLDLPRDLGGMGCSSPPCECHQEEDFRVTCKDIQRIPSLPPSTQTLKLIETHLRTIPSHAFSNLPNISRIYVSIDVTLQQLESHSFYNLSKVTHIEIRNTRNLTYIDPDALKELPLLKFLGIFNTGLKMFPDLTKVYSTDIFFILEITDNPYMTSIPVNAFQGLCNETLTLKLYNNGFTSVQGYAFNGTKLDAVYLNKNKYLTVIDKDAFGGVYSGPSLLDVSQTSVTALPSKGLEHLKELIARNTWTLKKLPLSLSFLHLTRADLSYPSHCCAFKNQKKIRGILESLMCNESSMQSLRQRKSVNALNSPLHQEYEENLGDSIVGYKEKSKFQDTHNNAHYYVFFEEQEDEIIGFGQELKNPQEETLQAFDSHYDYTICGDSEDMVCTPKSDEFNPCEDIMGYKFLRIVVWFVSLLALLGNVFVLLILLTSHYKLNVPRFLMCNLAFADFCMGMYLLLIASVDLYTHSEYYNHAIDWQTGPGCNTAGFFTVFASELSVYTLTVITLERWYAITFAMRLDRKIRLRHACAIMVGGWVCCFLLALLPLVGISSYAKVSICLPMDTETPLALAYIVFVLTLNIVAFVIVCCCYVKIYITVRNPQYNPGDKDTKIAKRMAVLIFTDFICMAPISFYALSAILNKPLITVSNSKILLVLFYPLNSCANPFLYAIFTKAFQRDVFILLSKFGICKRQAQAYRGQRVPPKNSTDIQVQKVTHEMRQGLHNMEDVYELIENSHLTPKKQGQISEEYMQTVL
Method in brief: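 TSHR-HEK293 cells were plated and held 18 h at 37C/5% CO2, then given compound plus Ro20-1724 and stimulated with TSH at 1.5 ng/mL final. After 30 min at room temperature, cAMP was detected with cAMP-d2/anti-cAMP-cryptate (1 h) by fluorescence.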

Measured: Potency

N#Cc1ccc(C(=O)O)cc1
inactive: [1] | [2] | [3] | [4] | [5] | [6] | [7] | [8] | [9] | [10] | [11] | [12] | [13]

CCOCCOCCOCC
inactive: [1] | [2] | [3] | [4] | [5] | [7] | [14] | [15] | [16] | [10] | [11] | [12] | [13]

COC(=O)c1ccccc1C(=O)c1ccc(OCCN2CCCCC2)cc1
inactive: [1] | [2] | [3] | [4] | [17] | [7] | [18] | [19] | [20] | [14] | [8] | [9] | [15] | [16] | [10] | [11] | [12] | [13]

O=Cc1ccc(Cl)c(Cl)c1
inactive: [1] | [2] | [3] | [4] | [17] | [5] | [19] | [14] | [8] | [9] | [15] | [16] | [10] | [11] | [12]

COC(=O)CCCCCCCC(=O)OC
inactive: [1] | [2] | [3] | [4] | [17] | [5] | [18] | [19] | [20] | [14] | [8] | [9] | [15] | [10] | [11] | [12] | [13]

C=C1CC/C=C(\C)CC[C@@H]2[C@@H]1CC2(C)C
inactive: [1] | [2] | [3] | [4] | [5] | [18] | [19] | [20] | [14] | [15] | [16] | [10] | [11] | [12]

CC(C)CC(=O)O
inactive: [1] | [2] | [3] | [4] | [17] | [5] | [18] | [19] | [14] | [8] | [9] | [15] | [16] | [10] | [11] | [12] | [13]

Cc1cccc(C)c1NC(=O)c1ccccc1C(=O)O
inactive: [1] | [2] | [4] | [17] | [5] | [6] | [7] | [18] | [19] | [20] | [14] | [8] | [9] | [15] | [16] | [10] | [11] | [13]

OCCN(CCO)c1cccc(Cl)c1
inactive: [1] | [2] | [3] | [4] | [5] | [6] | [7] | [19] | [14] | [8] | [9] | [15] | [16] | [10] | [11] | [12] | [13]

CC(C)c1ccc2cc(C(C)C)ccc2c1
inactive: [1] | [2] | [3] | [17] | [5] | [6] | [7] | [18] | [19] | [20] | [8] | [9] | [15] | [16] | [10] | [11] | [12] | [13]

CC(C)NCC(O)COc1ccc(COCCOC(C)C)cc1 (configuration not stated)
inactive: [1] | [2] | [3] | [4] | [5] | [6] | [7] | [18] | [19] | [20] | [14] | [9] | [15] | [16] | [10] | [11] | [12] | [13]

c1ccc2nccnc2c1
inactive: [1] | [2] | [3] | [17] | [5] | [18] | [19] | [20] | [8] | [9] | [10] | [11] | [13]

COc1cc(N)ccc1C
inactive: [1] | [2] | [3] | [17] | [5] | [7] | [19] | [8] | [15] | [10] | [11] | [12]

COCCOCCOCCOCCOCCO
inactive: [1] | [2] | [3] | [4] | [17] | [5] | [7] | [19] | [14] | [8] | [15] | [16] | [10] | [11] | [12] | [13]

NCCS
inactive: [1] | [2] | [3] | [4] | [5] | [7] | [14] | [8] | [9] | [15] | [16] | [10] | [11] | [12] | [13]

Nc1nnc(-c2cccc(Cl)c2Cl)c(N)n1
inactive: [1] | [2] | [3] | [4] | [17] | [5] | [7] | [19] | [20] | [14] | [8] | [9] | [15] | [16] | [10] | [11] | [12] | [13]
